mHTT CaM bind – mutant huntingtin-calmodulin interaction inhibitors – biochemical, AlphaScreen, primary screen | P42858 | AlphaScreen His-mHTT/GST-CaM binding, luminescence | inhibition, % at 15 µM | 190,000 tested, 3.6% active;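 note: 0% = both proteins with DMSO and 100% = one protein alone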
Pf apPOL inh – Pf-apPOL inhibitors, biochemical, fluorescence. AID 1794808, 2022. 210,000 tested, 0.25% active. inhibition, % at 10 µM. Recombinant Pf-apPOL, molecular beacon fluorescence, 1.5 h
* hit, by the source's call. Shown are actives, neighbours in structure and some others; about 3.6% of the full set was active somewhere. Cut-off read from the data, not from the text of the source: active = inhibition above about 50%; inactive = the rest.

Screening O=[N+]([O-])c1ccccc1C1CC(c2ccccc2)=NN1 (centres undefined) returned mHTT CaM bind 61.0* and Pf apPOL inh 6.9.
For Cc1ccc(C(c2ccc(C)o2)c2cc3c(cc2[N+](=O)[O-])OCCO3)o1 the results were mHTT CaM bind 56.0* and Pf apPOL inh -6.0.
CCOc1ccc(C(=O)Nc2ccc3oc(-c4ccc(F)cc4)nc3c2)cc1[N+](=O)[O-] was read as mHTT CaM bind 0.1 and Pf apPOL inh 3.1.
O=C1c2cccc([N+](=O)[O-])c2C(=O)N1CNc1ccccc1 was read as mHTT CaM bind 27.0 and Pf apPOL inh 5.3.
O=C(c1csc(-c2cnccn2)n1)N1CCN(CC=Cc2ccccc2)CC1 was read as mHTT CaM bind -4.1 and Pf apPOL inh -15.4.
Cc1ccc(NC(=O)CN2C(=O)C(c3ccccc3)=NC23CCCCCC3)cc1 was read as mHTT CaM bind 20.0 and Pf apPOL inh -4.6.
For COc1cc(/C=C(\C#N)c2nc3ccccc3[nH]2)cc2c1OCO2 the results were mHTT CaM bind 69.4* and Pf apPOL inh -3.5.
Screening O=C(Cn1c(=O)n(-c2ccc(F)c(Cl)c2)c(=O)c2sccc21)NC1CCCC1 returned mHTT CaM bind -6.0 and Pf apPOL inh 4.8.
For COc1cc(C=Nc2ccc(Nc3ccccc3)cc2)c([N+](=O)[O-])cc1OC the results were mHTT CaM bind 96.0* and Pf apPOL inh 0.5.
COc1ccc(-c2nnc(NC(=O)c3ccc(S(=O)(=O)N4CCCCC4)cc3)o2)cc1 was read as mHTT CaM bind -1.0 and Pf apPOL inh 73.6*.
Screening COc1ccc(C2=NC(C(C)C)NC(c3ccccc3O)C2)cc1OC (centres undefined) returned mHTT CaM bind 78.0* and Pf apPOL inh -4.3.
For COc1cccc2ccc(/C=C/c3cccc([N+](=O)[O-])c3)nc12 the results were mHTT CaM bind 11.6 and Pf apPOL inh -8.5.
Screening O=C(NCc1cccs1)C1CCN(c2cnn(Cc3ccccc3)c(=O)c2)CC1 returned mHTT CaM bind -4.3 and Pf apPOL inh -2.6.
`CNC(=O)N1CCCC(C)(C(=O)NCc2ccccc2)C1` (centres undefined) gave mHTT CaM bind -4.2 and Pf apPOL inh 0.3.
`Cc1ccc(NC(=O)N2CCC3(CC2)Nc2cc(F)ccc2-n2cccc23)cc1F` gave mHTT CaM bind 86.5* and Pf apPOL inh -4.0.
`COc1ccc(C(CCN2CCCC2)c2c(O)cc(OC)cc2OC)cc1` (centres undefined) gave mHTT CaM bind 13.6 and Pf apPOL inh -4.1.
`CC(C)C(=O)NCC1(N2CCOCC2)CCCCC1` gave mHTT CaM bind -2.9 and Pf apPOL inh -1.9.
`CCOc1ccc(C2=NC3(CCN(C(C)=O)CC3)NC(c3ccccc3O)C2)cc1` (centres undefined) gave mHTT CaM bind 51.0* and Pf apPOL inh 1.9.
Screening CCC1CN2C=NC(N3CCN(C(=O)Nc4ccc(C)cc4C)CC3)=CC2=N1 (centres undefined) returned mHTT CaM bind 2.2 and Pf apPOL inh -1.2.
`CC(C)c1noc(-c2cccnc2N2CCCN(Cc3c(F)cccc3Cl)CC2)n1` gave mHTT CaM bind -66.1 and Pf apPOL inh -5.5.
COc1cccc(CNS(=O)(=O)c2ccc3[nH]c4c(c3c2)CCCCC4)c1 was read as mHTT CaM bind 73.1* and Pf apPOL inh -7.2.
COc1ccc(NC2=CC(=NS(=O)(=O)c3cc(C)ccc3C)c3ccccc3C2=O)cc1 was read as mHTT CaM bind 47.0 and Pf apPOL inh 6.7.
For NC(=O)c1c(Nc2ccccc2Cl)sc(C(=O)c2ccccc2)c1N the results were mHTT CaM bind 86.0* and Pf apPOL inh -4.0.
CCOc1cccc2c1OC(c1ccc(OC)c(OC)c1OC)N1N=C(c3ccc(C)o3)CC21 (centres undefined) was read as mHTT CaM bind 61.0* and Pf apPOL inh -15.1.
For Cc1ccccc1Cc1nc(-c2cccc(-c3ccn[nH]3)c2)no1 the results were mHTT CaM bind 6.3 and Pf apPOL inh 2.8.
Screening O=C(COc1ccccc1)N1CC(c2nc(-c3ncccn3)no2)C1 returned mHTT CaM bind -12.2 and Pf apPOL inh -5.1.
For COc1cc(/C=C2\C(=O)NN(c3ccc(Cl)c(Cl)c3)C2=O)cc([N+](=O)[O-])c1O the results were mHTT CaM bind 49.0 and Pf apPOL inh -6.5.
For CC(C)(C)C1=CC(=Cc2cc(C(C)(C)C)c(O)c(C(C)(C)C)c2)C=C(C(C)(C)C)C1=O the results were mHTT CaM bind 18.5.
`Cc1c(Cl)cccc1NC(=O)CN(C)S(=O)(=O)c1ccc2[nH]c3c(c2c1)CCCC3` gave mHTT CaM bind 52.3* and Pf apPOL inh -0.8.
For CCc1ccc(-c2csc(Nc3cc(OC)c(Cl)cc3OC)n2)cc1 the results were mHTT CaM bind 12.1 and Pf apPOL inh 2.9.
CC1=CC(=O)C(C(C)C)=C/C1=N\Oc1c([N+](=O)[O-])cc(Cl)cc1[N+](=O)[O-] was read as mHTT CaM bind active and Pf apPOL inh -0.3.
For Cc1cc(N2CCN(C)CC2)nc2ccc(NC(=O)/C=C/c3cccnc3)cc12 the results were mHTT CaM bind 5.0 and Pf apPOL inh -6.3.
Screening O=C(NC(N1CCCCC1)C(Cl)(Cl)Cl)c1ccccc1[N+](=O)[O-] (centres undefined) returned mHTT CaM bind 13.0 and Pf apPOL inh 0.4.
`CC(C)C1C(=O)N(Cc2cn(CC3CCCCC3)nn2)CCS(=O)(=O)N1Cc1ccc(-c2ccccc2)cc1` (centres undefined) gave mHTT CaM bind 29.5 and Pf apPOL inh -4.2.
`Cc1ccc([N+](=O)[O-])cc1N=Cc1cc2c(cc1[N+](=O)[O-])OCO2` gave mHTT CaM bind 43.0 and Pf apPOL inh -10.5.
`COc1cccc(CN2CCc3c(cc(C(=O)NCc4ccccc4OC)n3C)C2)c1` gave mHTT CaM bind 40.3 and Pf apPOL inh -2.0.
Clc1ccc(CN2CCCN(Cc3ccc(Cl)cc3)C2c2cccnc2)cc1 was read as Pf apPOL inh 1.8.
For COc1ccccc1N1CCN(CCNC(=O)c2ccc3nsnc3c2)CC1 the results were mHTT CaM bind -15.0 and Pf apPOL inh -5.3.
For COc1cc2c(cc1OC)C(C(=O)NC1CCCC(C)C1C)C(c1cccs1)N(C)C2=O (centres undefined) the results were mHTT CaM bind 26.0 and Pf apPOL inh 5.0.
COC(=O)CC(=NNC(=O)c1ccccc1N)C(=O)OC was read as Pf apPOL inh -0.6.
For COc1cc(C2C3=C(CCCC3=O)Nc3nc(-c4ccc(O)cc4)nn32)cc(OC)c1OC (centres undefined) the results were mHTT CaM bind 12.3 and Pf apPOL inh -2.0.
Screening CCC(=O)N1c2ccccc2NC2=C(C(=O)CC(C)(C)C2)C1CC1CC=C(C)C1(C)C (centres undefined) returned mHTT CaM bind 59.0* and Pf apPOL inh -0.7.
`Cn1ccnc1SCC(=O)N1c2ccccc2Sc2ccc(C(F)(F)F)cc21` gave mHTT CaM bind 53.0* and Pf apPOL inh -0.9.

Compound activity deposited in PubChem BioAssay by University of Kansas High Throughput Screening Laboratory.
